The source of these data is PubChem BioAssay AID938 (National Center for Advancing Translational Sciences (NCATS), 2007).

Where “and” joins values, the source holds several entries; their conditions need not be identical. Identical values can stand only once. Screen size: about 73,000 compounds; about 1,800 (2.5%) were called active. Another 13% or so got no clear call; they are omitted. Calls come from the whole dose curve; as a rule, active = well fitted activation curve with a large enough effect; inconclusive = small, poorly fitted or top-dose-only effect; inactive = no such curve, though single readings can be large or run the other way. The sample as a whole holds a higher share of actives than the screen did. A structure can be active in one record and inactive in another.
Potency is the fitted concentration of half-maximal effect.

A short description of the test: qHTS Assay for Agonists of the Thyroid Stimulating Hormone Receptor: Activators of Intracellular cAMP Concentrations in Parental HEK 293. For activation: % of control where 0% means no effect. Note: nearly all actives have a fitted effect of over 55% in size. Particulars: parental HEK293 CNG cAMP sensor, membrane potential fluorescence; series mostly up to 57.1 µM; activation: at the top concentration. Put shortly: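 Counterscreen for endogenous-receptor signalling: CNG-channel HEK 293 cells report cAMP rise by membrane depolarization. After 60 min dye equilibration with 100 uM RO 20-1724, compounds incubated 30 min before bottom-read fluorescence at 590 nm.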
`COc1ccc(C2C(C(=O)Nc3ccccc3OC)=C(C)Nc3nnnn32)c(OC)c1` (configuration not stated): the “activation” value was 5.5% (inactive).
As for `COC(=O)c1ccc(COC(=O)c2c(C)nn(Cc3ccccc3Cl)c2Cl)o1`, the Potency was 15.8 µM (active).
`Cc1ccc(C(=O)CSc2nc3ccccc3c(=O)n2N)o1`: the “activation” value was 13.4% (inactive).
`Cc1ccc(/C(=C/CN2CCCC2)c2ccccn2)cc1`: the Potency entry is “inactive and 25.1 µM (active)”.
Turning to `CCC(C)(C)N=C(NC#N)Nc1cccnc1`, the “activation” value is 0.273% (inactive).
On to `C=CC(=O)c1ccc2ccccc2c1`, for which the “activation” value was 8.58% (inactive).
The same measure, in the same setting: the figure for `Cc1ccc(C(=O)NC2CC(C)(C)NC(C)(C)C2)c(C)c1` is 0.884% (inactive).
With `COCc1nnc(NC(=O)CS(=O)(=O)Cc2ccccc2)s1`, the “activation” value is 0.984% (inactive).
As for `O=C(CN1C(=O)CSc2ncccc21)N1CCOCC1`, the “activation” value was -3.29% (inactive).
Regarding `Cc1cccc(C2c3c(n(C)c(=O)n(C)c3=O)N=C3c4ccccc4C(=O)C32)c1` (configuration not stated), the “activation” value is -19.4% (inactive).
Same read-out and setting: to `O=C(CNC(=O)c1ccc(Cl)cc1Cl)NCC(=O)Nc1ccccc1N1CCOCC1` belongs 2.72% (inactive); to `CO[C@H]1COC(=O)CCC[C@@H](C)[C@H](OC)COC(=O)[C@@H](C)NC(=O)C/C=C\[C@@H]1C`, 4.76% [at 11.4 µM] (inactive); to `CC(C)C(c1nnnn1CCc1ccccc1)N1CCN(C(=O)c2ccco2)CC1` (configuration not stated), 20.5% (inactive).
For the molecule `CCCC[C@@H]1C[C@H]1C(NC(=O)c1ccco1)c1ccc(C(=O)OC)cc1` (some centres not stated), the Potency is 25.1 µM (active).
As for `Cn1c(=O)c2c(nc(N3CCCCCC3)n2CC(O)COc2ccc(Cl)cc2)n(C)c1=O` (configuration not stated), the “activation” value is -35.3% (inactive).
In the case of `Cc1noc(C)c1CSc1nc2cc(S(=O)(=O)N3CCOCC3)ccc2o1`, the “activation” value is 0.104% (inactive).
The same measure, in the same setting: the figure for `Cc1ccccc1NC(=O)c1cc(S(=O)(=O)N2CCOCC2)cs1` is -8.26% (inactive).
Still for that read-out and setting: to `CC(C)CN1CCc2nc(-c3ccccc3)c3c(c2C1)COC(C)C3` (configuration not stated) belongs -2.08% [at 11.4 µM] (inactive).
Take `CC(=O)OCC1OC(C#CCCCc2ccccc2)C=CC1OC(C)=O` (configuration not stated): the activation was -0.905% [at 11.4 µM] (inactive).
The same measure, in the same setting: the figure for `Cc1nc2cnc(Nc3ccccc3)nc2n(Cc2ccc(F)cc2)c1=O` is 26.3% (inactive).
With `CC(=O)N1CCN(c2ccc(NCc3ccc(C(C)C)cc3)cc2)CC1`, the Potency is 3.98 µM (active).
As for `Fc1ccc(Cn2nnnc2C(c2cccs2)N2CCCCCC2)cc1` (configuration not stated), the Potency was 31.6 µM (active).
`Cc1noc(C)c1-c1nc(Nc2ccccc2)c2ccccc2n1`: the “activation” value is -3.31% (inactive).
For `CC(C)(C)NC(=O)c1cc(NC(=O)c2ccco2)cc(NC(=O)c2ccco2)c1`, the “activation” value is 2.66% (inactive).
On to `CCOC(=O)C1CCN(c2ncnc3c2oc2ccc(Br)cc23)CC1`, for which the Potency was 25.1 µM (active).
As for `Fc1ccc2nc(-c3ccccc3)nc(SCc3nnc(-c4ccccc4)o3)c2c1`, the “activation” value was 19.2% (inactive).
Turning to `CCC1Oc2ccc(Cl)cc2N(CC(=O)O)C1=O` (configuration not stated), the “activation” value was 9.51% (inactive).
`Oc1c(Cl)cc(Cl)c(Cl)c1Cc1c(O)c(Cl)cc(Cl)c1Cl`: the Potency is 10 µM (active).
As for `O=C(NCc1ccco1)c1cccn2c(=O)c3cc(Br)ccc3nc12`, the “activation” value was 5.6% (inactive).
On the same count and under the same terms, to `Cn1c(=O)n2n(c1=O)[C@H]1[C@H](O)[C@H]3O[C@H]3C(=O)[C@H]1CC2` belongs 0.42% [at 11.4 µM] (inactive); to `CO[C@@H]1COC(=O)[C@H](Cc2ccccc2)NC(=O)C/C=C\[C@@H](C)[C@H](OC)COC(=O)[C@@H](C)NC(=O)C/C=C\[C@H]1C`, 8.45% [at 11.4 µM] (inactive) and -4.16% [at 11.4 µM] (inactive); to `Cc1nc2cnc(N3CCN(C)CC3)nc2n(C[C@H]2CCCO2)c1=O`, -4.71% (inactive).
Take `CCOC(=O)N/N=C1/C[C@@H](O)[C@@H](O)[C@@H]2[C@@H]3C(=O)N(CC)C(=O)[C@H]3CC[C@H]12`: the activation was 2.56% [at 11.4 µM] (inactive).
The same measure, in the same setting: to `CCc1ccc(-c2nnn(Cc3nn[nH]n3)n2)cc1` belongs 16% (inactive).
Regarding `C#CCC(C(=O)OC)(C(=O)OC)C(C[N+](=O)[O-])c1ccccc1` (configuration not stated), the activation is -0.955% [at 11.4 µM] (inactive).
Same read-out and setting: to `CCC(=O)Oc1cccc(C(=O)Nc2ccc(-c3nnc(-c4ccco4)o3)cc2)c1` belongs 1.31% (inactive).
Regarding `CC(Cc1cccs1)NC(=O)NC1CCCCC1` (configuration not stated), the “activation” value is 6.28% (inactive).
Still for that read-out and setting: the figure for `CC(=O)OCC(=O)[C@@]1(O)CC[C@@H]2[C@H]3CCC4=CC(=O)C=C[C@]4(C)[C@]3(F)[C@@H](O)C[C@@]21C` is -1.34% [at 25.6 µM] (inactive).
On to `COC(=O)[C@@H](NC(=O)NCc1cccc(OC)c1)C(C)C`, for which the “activation” value was 7.43% (inactive).
For the molecule `Cc1cc(C)n(C(=O)c2ccc(C)c(S(=O)(=O)N3CCOCC3)c2)n1`, the “activation” value is 23.4% (inactive).
Regarding `COc1cccc([C@H]2Oc3ccc(OC)cc3/C(=N\OCC[C@@H]3C=C[C@H](OC(C)=O)[C@H](COC(C)=O)O3)[C@@H]2O)c1`, the activation is 1.81% [at 11.4 µM] (inactive).
As for `Cc1ccc(N2CCN(c3ccc(C)cc3)C2c2ccccn2)cc1`, the “activation” value is -3.82% (inactive).
Same read-out and setting: the figure for `CC(=O)NC(C)c1nc2ccccc2n1Cc1ccccc1F` (configuration not stated) is 11.7% (inactive).
Turning to `O=C(c1ccco1)N1CCN(C(=O)C2c3ccccc3Oc3ccccc32)CC1`, the “activation” value is 14.5% (inactive).
Turning to `CCOC(=O)CCC(=O)OCC(=O)NC(C)C1CC2CCC1C2` (configuration not stated), the “activation” value was 5.54% (inactive).
Still for that read-out and setting: the figure for `CCOC(=O)C1CCCN(C(=O)C2CCN(c3nnc(-n4cccc4)s3)CC2)C1` (configuration not stated) is 12.6% (inactive).
The same measure, in the same setting: to `C/C(CCN1CCc2nc(-c3ccccc3)c(-c3ccccc3)cc2C1)=N\O[C@@H](C)c1cn([C@@H]2COC[C@@H]2O)nn1` belongs 0.56% [at 11.4 µM] (inactive).
Consider `O=C(CSc1nnc(-c2cnccn2)n1Cc1ccco1)c1ccc(Cl)c(Cl)c1`, for which the Potency was 25.1 µM (active).
For the molecule `COc1ccc(NC(=O)CCNC(=O)Cn2ccc3ccccc3c2=O)c(OC)c1`, the “activation” value was -3.68% (inactive).
Same read-out and setting: to `COCCn1c(CN2CCC(Cc3ccccc3)CC2)nc2c1c(=O)n(C)c(=O)n2C` belongs 24.7% (inactive); to `C[C@@H](c1ccccc1)N1C(=O)[C@H]2[C@H]3[C@H](O)[C@H](O)C/C(=N/OC[C@@H](O)COCc4ccco4)[C@@H]3CC[C@@H]2C1=O`, 5.7% [at 11.4 µM] (inactive); to `CCCCn1c(CCCNC(=O)CC)nc2ccccc21`, 14.9% (inactive).
Turning to `Cc1nc(C)c(C(=O)Nc2cccc(C)c2C)o1`, the “activation” value was 7.93% (inactive).
Same read-out and setting: the figure for `CC1(C)OC(C(O)(c2ccccc2)c2ccccc2)C(C(O)(c2ccccc2)c2ccccc2)O1` (configuration not stated) is 25.8% [at 11.4 µM] (inactive); for `CC(C)CO/N=C1/C[C@@H](O)[C@@H](O)[C@@H]2[C@@H]3C(=O)N(C[C@@H]4CCCO4)C(=O)[C@H]3CC[C@@H]12` it is 4.27% [at 11.4 µM] (inactive).
Take `CC[C@@H]1Cc2cc(O)ccc2C2=C1c1ccc(O)cc1C[C@H]2CC`: the Potency was 6.31 µM (active).
Regarding `CC(C)c1ccc2c([Si](C)(C)C)c3c(nc2c1)-c1cccc(=O)n1C3`, the “activation” value is 2.88% (inactive).
On to `Cc1nc2c(c(=O)n1Cc1ccco1)c1nc3ccccc3nc1n2Cc1ccccc1`, for which the “activation” value is 27.8% (inactive).
Consider `CN(C)CCCCNC(=O)c1ccc(Cc2nc3ccccc3[nH]2)cc1`, for which the “activation” value is 3.13% (inactive).
Regarding `CC(C)C(c1nnnn1C1CCCC1)N1CCN(c2ccccc2F)CC1` (configuration not stated), the Potency was 15.8 µM (active).
`CCOC(=O)c1cc2cc(-c3c(C(=O)OCC)oc4cc(O)cc(O)c4c3=O)ccc2o1`: the “activation” value is -9.15% (inactive).
Consider `Cc1ccccc1NC(=O)c1cnn(-c2ccccc2)c1NC(=O)c1ccco1`, for which the “activation” value was 5.37% (inactive).
In the case of `N#Cc1nc(COc2ccc(Cl)cc2)oc1N1CCCC1`, the Potency was 15.8 µM (active).
For the molecule `Cc1ccccc1-c1nc(N(C)Cc2ccco2)c2ccccc2n1`, the Potency was 25.1 µM (active).
For `O=C(O)CSCc1nc2ccccc2s1`, the “activation” value was 19.3% (inactive).
Regarding `CCC(C)(C)n1nnnc1C(c1cccs1)N1CCN(c2nc3ccccc3s2)CC1` (configuration not stated), the Potency is 3.16 µM (active).
As to `O=C(CNCCO)NC12CC3CC(CC(C3)C1)C2`, the “activation” value was 6.62% (inactive).
Same read-out and setting: the figure for `CC1CN(C(=O)c2ccc3c(c2)OCO3)OC(c2ccccc2)O1` (configuration not stated) is 8.54% (inactive); for `Cc1ccc(-c2nn(CC(C)(C)C)c3ncnc(N)c23)cc1` it is -5.59% (inactive).
As to `CCOC(=O)c1ccc(COC(=O)c2cc(=O)[nH]c3ccccc23)o1`, the “activation” value is 3.05% (inactive).
`CCCn1c(C(O)c2cc(OC)ccc2OC)nc2ccccc21` (configuration not stated): the “activation” value is 17.2% (inactive).
On the same count and under the same terms, the figure for `O=C(c1ccc([N+](=O)[O-])cc1)[C@@H](Br)[C@@H](Br)c1ccnc2ccccc12` is 8.13% [at 11.4 µM] (inactive); for `O=C1[C@H]2[C@H]3[C@H](O)[C@H](O)C/C(=N/OCc4ccccc4)[C@H]3CC[C@@H]2C(=O)N1Cc1ccccc1` it is -2.25% [at 11.4 µM] (inactive).
The same measure, in the same setting: to `COc1ccc(-c2nn3c(-c4ccccc4)nnc3s2)cc1OC` belongs 28.3% (inactive); to `COc1ccc(CCN(Cc2cc3cccc(C)c3[nH]c2=O)C(=O)N2CCCC2)cc1OC`, 4.44% (inactive).
Turning to `Cc1ccc(C(=O)CSc2nnc(Cn3nnc4ccccc43)n2C)cc1`, the “activation” value is 1.67% (inactive).
Regarding `COc1ccc(C)c(Cn2c(-c3nonc3N)nc3ccccc32)c1`, the Potency is 25.1 µM (active).
Consider `O=C(CSc1nnc(-c2ccoc2)o1)N1CCOCC1`, for which the “activation” value is -3.67% (inactive).
The same measure, in the same setting: the figure for `CN(C)c1ccc(NC(=O)c2ccncc2)c2ccccc12` is -2.48% (inactive).
As for `COCc1nc2ccccc2n1Cc1ccccc1Br`, the Potency is 31.6 µM (active).
Consider `O=C(Nc1cccnc1)c1ccc2c(c1)OCO2`, for which the “activation” value is 4.06% (inactive).
Regarding `CCCNC(=O)OC[C@@H]1O[C@H](c2ccccc2)C=C[C@@H]1Oc1ccc(OC)cc1`, the activation was 1.38% [at 11.4 µM] (inactive).
With `CC(=O)Nc1nonc1-c1nc2ccccc2n1Cc1ccccn1`, the “activation” value is 11.6% (inactive).
Regarding `COC(=O)[C@@]1(Cc2ccc(F)cc2)[C@H]2c3cc(C(=O)N4CCCC4)n(Cc4ccc(OC(F)(F)F)cc4)c3C[C@H]2CN1C(=O)c1ccccc1`, the Potency was 1.58 µM (active).
On to `CC(=O)Nc1ccc(N2CCOCC2)c(C(=O)Nc2cccc(C)c2)c1`, for which the “activation” value was -0.0802% (inactive).
Same read-out and setting: to `O=C(NC(Cc1ccccc1)C(=O)N1CCCC1C(=O)O)c1ccccc1` (configuration not stated) belongs -0.0027% (inactive).
Take `COc1ccc(CCNC(=O)c2cc3sccc3n2C)cc1OC`: the Potency result is “inactive”.
On to `N#Cc1nc(-c2ccc(OCc3ccccc3)cc2)oc1NCCCN1CCOCC1`, for which the “activation” value is -0.986% (inactive).
As to `CCC(C)(C)n1nnnc1C(c1cccs1)N1CCN(Cc2ccccc2)CC1` (configuration not stated), the Potency is 12.6 µM (active).
Regarding `O=c1c(CCc2ccccc2)nc2cncnc2n1C1CC1`, the “activation” value is 2.16% (inactive).
`Cc1ccc(S(=O)(=O)NCC(=O)OCC(=O)N2CCc3ccccc32)cc1`: the “activation” value is -6.34% (inactive).
Consider `Fc1ccc(Br)cc1/C=N/n1cnnc1`, for which the “activation” value was 11% (inactive).
As to `CCCCOc1ccc(-c2nnc(-c3ccco3)o2)cc1`, the Potency was 20 µM (active).
As to `COc1ccccc1CNc1ncncc1-c1cccc(NS(C)(=O)=O)c1`, the “activation” value is 0.742% (inactive).
For the molecule `Cc1cccc2cc(CN(Cc3ccc4c(c3)OCO4)Cc3nnnn3C3CCCC3)c(=O)[nH]c12`, the Potency was 31.6 µM (active).
As for `COc1ccc2[nH]c(=O)c(CN(Cc3nnnn3CCc3ccccc3)CC3CCCO3)cc2c1` (configuration not stated), the “activation” value was 11.3% (inactive).
For the molecule `O=C(CC1N=C2c3ccccc3N=C(SCc3ccccc3Cl)N2C1=O)NCc1ccco1` (configuration not stated), the Potency was 15.8 µM (active).
